Data on 40 compounds can be found in PubChem BioAssay (NCATS).

Results filed as inconclusive are left out. Unmarked numbers belong to inactive results. Active and inactive are the calls of the source. The call rests on the fitted dose curve; in most records, active means well fitted inhibition curve with a large enough effect; inconclusive means small, poorly fitted or top-dose-only effect; inactive means no such curve, though single readings can be large or run the other way.
On the % scale 0 is the no-effect control and ±100 the full control effect; potency means the concentration at half of the fitted maximal effect.

The assay can be described thus: Primary qHTS for small molecule stabilizers of the endoplasmic reticulum resident proteome: Secreted ER Calcium Modulated Protein (SERCaMP) assay (AID 1508630). Conditions: SH-SY5Y GLuc-SERCaMP (Gaussia luciferase released on ER calcium loss) secretion, thapsigargin, luminescence; series mostly up to 38.4 µM; activity change, negative = inhibition: at the top concentration. The source says:
Assay Provider: Brandon K. Harvey Ph.D.
National Institute on Drug Abuse, National Institutes of Health, Baltimore, MD
Endoplasmic reticulum (ER) dysregulation is associated with human pathologies including neurodegenerative, cardiovascular, muscular, and diabetic conditions. Maintenance of ER calcium is critical for functions of the ER and its depletion can lead to loss of ER resident proteins, in a process termed exodosis. Therapeutic compounds capable of attenuating the redistribution of ER proteins under pathological conditions may slow or stop disease progression. To identify such compounds, we performed a quantitative high-throughput screen (qHTS) using the SERCaMP assay, which monitors secretion of ER resident proteins triggered by calcium depletion.
SERCaMP was initially developed as a reporter of ER calcium homeostasis using a Gaussia luciferase with a modified signal peptide and carboxy-terminus (GLuc-SERCaMP), modifications that confer secretion of the reporter in response to ER calcium depletion (Henderson et al., 2014). The assay was used to screen 9,501 compounds, including a collection of drugs approved by the FDA (US), EMA (EU), NHI (Japan), and HC (Canada) regulatory agencies (Huang et al., 2011). Since the SERCaMP reporter reflects the exodosis phenomenon (Trychta et al., 2018a), compounds identified in the screen have the potential to prevent exodosis by different mechanisms such as stabilizing ER calcium or augmenting ERS retrieval.
1. Henderson, M.J., Wires, E.S., Trychta, K.A., Richie, C.T., and Harvey, B.K. (2014). SERCaMP: a carboxy-terminal protein modification that enables monitoring of ER calcium homeostasis. Mol Biol Cell 25, 2828-2839.
2. Huang, R., Southall, N., Wang, Y., Yasgar, A., Shinn, P., Jadhav, A., Nguyen, D.T., and Austin, C.P. (2011). The NCGC pharmaceutical collection: a comprehensive resource of clinically approved drugs enabling repurposing and chemical genomics. Sci Transl Med 3, 80ps16.
3. Trychta, K.A., Back, S., Henderson, M.J., and Harvey, B.K. (2018a). KDEL Receptors Are Differentially Regulated to Maintain the ER Proteome under Calcium Deficiency. Cell Rep 25, 1829-1840 e1826.
SEQUENCE No. (1, 2, 3, etc.); […] (e.g., Cells, Incubation, Reagent, etc.); VALUE and DESCRIPTION.
1; Reagent; 5 uL; 1000 SH-SY5Y cells per wells
3; Compound; 23 nL; Control inhibitor / compound library
5; Reagent; 100 nM; Thapsigargin
7; Reagent; 1 uL; 0.5x coelenterazine
8; Detection; Luminescence; ViewLux imaging system
NOTES (numbers refer to sequence above)
1; SH-SY5Y human neuroblastoma cells stably expressing GLuc-SERCaMP (SH-SY5Y-GLuc-ASARTDL) cells were seeded in 1,536 well white tissue culture treated plates (Corning, Cat# 7464) in DMEM-high glucose-sodium pyruvate (ThermoFisher Scientific, Cat #10569) supplemented with 10% bovine growth serum (Hyclone), 10 U/ml penicillin (Gibco), 10 ug/ml streptomycin (Gibco), and 20 mM HEPES.
2; Assay plates were incubated for 5 hour at 37C in a humidified incubator containing 5% CO2.
3; qHTS libraries (23 nl, final concentrations of 1.53 uM, 7.67 uM, 38.3 uM) or controls (neutral control: DMSO, positive control: dantrolene) were added using a Kalypsis pin-tool Robotic System equipped with 1536 pinheads.
4; Cells were then incubated for 16 hours at 37C, 5% CO2.
5; Thapsigargin was added at 100 nM to deplete ER calcium stores.
6; Cells were incubated for 4 hour (37 °C, 5% CO2)
7; Gaussia luciferase in the medium was measured by adding 1 ul of 0.5x coelenterazine (final concentration 0.07x) prepared in Gaussia Luciferase Glow Assay Buffer (Pierce), without addition of the Cell Lysis Buffer Reagent.
8; Luminescence was measured using a ViewLux […] CCD imaging system (Perkin Elmer) equipped with clear filters. […] The same controls were also used for the calculation of the Z' factor, a measure of assay quality control, as previously described (Zhang et al., 1999). […]
Background: Quantitative high-throughput screening tests each substance at several concentrations.
Turning to `C=CC(C)(C)c1[nH]c2ccccc2c1C1=C(O)C(=O)C(c2c[nH]c3c(CC=C(C)C)cccc23)=C(O)C1=O`, the “activity change, negative = inhibition” value was -11%. Turning to `CCCCCCCCCCCCC/C=C/[C@@H](O)[C@H](CO)NC(=O)CCCCCCCCCCCCCCC`, the activity change, negative = inhibition was -18.7% [at 3.88 µM]. Consider `C=CCN1CCN(c2nc3ccccc3nc2C#N)CC1`, for which the Potency result is “inactive”. As to `O=[N+]([O-])c1ccc2cn[nH]c2c1`, the “activity change, negative = inhibition” value is -16.2%.

For `NCCCCCCNS(=O)(=O)c1cccc2ccccc12`, the “activity change, negative = inhibition” value is -33.6%. For `COC(=O)/C=C/c1ccc(C(=O)NCC(=O)N[C@@H](CCC(=O)OC)C(=O)N[C@@H](CC(C)C)C(N)=O)cc1`, the “activity change, negative = inhibition” value is 0.922%. The same measure, in the same setting: the result for `CSc1nc(N)c2ncn([C@H]3O[C@H](COP(=O)(O)OP(=O)(O)O)[C@@H](O)[C@@H]3O)c2n1` reads -27.7%.

`Cc1ccccc1N1CCN(S(=O)(=O)CC23CCC(CC2NC(=O)C(N)CCS(C)(=O)=O)C3(C)C)CC1` (stereo not given): the “activity change, negative = inhibition” value is -5%. Same read-out and setting: with `Nc1ncnc2c1ncn2[C@@H]1O[C@H](COP(=O)(O)OP(=O)(O)O)[C@@H](O)[C@H]1O` the figure was -12.2%; with `CCCCC/C=C/C=C1/C(=O)C=C[C@@H]1C/C=C\CCCC(=O)O`, -9.18% [at 3.88 µM]. As to `N[C@@H](C(=O)O)[C@H](CC(=O)O)c1ccc(Cl)cc1`, the “activity change, negative = inhibition” value is -7.14%.

As to `CCCCCCCCCCCCC(=O)N1CCCC[C@H]1CNC(=O)[C@@H](N)CCCCN`, the “activity change, negative = inhibition” value was -28.2%. Turning to `CC(C)(C)c1cc(O)c(C(C)(C)C)cc1O`, the Potency entry was “inactive”. Take `N[C@@]1(C(=O)O)CN[C@@H](C(=O)O)C1`: the “activity change, negative = inhibition” value was -8.23%. Same read-out and setting: the result for `CC(N)=NCCCC[C@H](N)C(=O)O` reads -32.3%; that for `Cc1o[nH]c(=O)c1CC[C@H](N)C(=O)O`, -26.1%; that for `O=[N+]([O-])c1ccc(CSc2ncnc3c2ncn3C2OC(CO)C(O)C2O)cc1` (stereo not given), -5.96%. As for `NS(=O)(=O)c1cccc2c1c([N+](=O)[O-])cc1[nH]c(=O)c(=O)[nH]c12`, the “activity change, negative = inhibition” value was -6.91%.

With `CCCCC/C=C\C/C=C\C/C=C\C/C=C\CCCCCC(=O)O`, the activity change, negative = inhibition was 14.9% [at 3.88 µM]. For `NC1(C(=O)O)CCC1`, the “activity change, negative = inhibition” value was -11.9%.

For the compound `CCS(=O)(=O)N1CCC[C@H]2CN3CCc4cc(OC)ccc4[C@@H]3C[C@@H]21`, the Potency result was “inactive”.

Consider `CSc1cc2c(cc1C(F)(F)F)N(C(=O)Nc1cccnc1)CC2`, for which the “activity change, negative = inhibition” value was -15.7%. Still for that read-out and setting: the result for `CN(C)CCCCSC(=N)N` reads -16.6%; that for `c1ccc(Oc2nc(NC3CCCCC3)c3[nH]cnc3n2)cc1`, 14.6%. Same read-out and setting: the result for `CCCCC/C=C\CC1OC1CCCCCCCC(=O)O` (stereo not given) reads -29.7% [at 0.478 µM]; that for `Fc1ccc([C@H]2CCNC[C@H]2COc2ccc3c(c2)OCO3)cc1`, 241%. For `COC(C)(C)CCCC(C)C/C=C/C(C)=C/C(=O)O` (stereo not given), the “activity change, negative = inhibition” value was -21.7%. Consider `CN(C)CCCSC(=N)N`, for which the Potency result is “inactive”. Still for that read-out and setting: the result for `CCCCN1CCC(CCC(=O)c2cc(Cl)c(N)cc2OC)CC1` reads “inactive”; that for `NC1(C(=O)O)C[C@H](C(=O)O)[C@H](C(=O)O)C1` (stereo not given in full), “inactive”. As for `CCCCCCCCCCCCC/C=C\[C@@H](O)[C@H](CO)NC(C)=O`, the “activity change, negative = inhibition” value is 15%. On to `CC(C)[C@@H]1[C@H]2CC[C@H](C2)[C@H]1N`, for which the Potency is 1000 nM (active). As for `O=C(c1ccc2c(c1)OCO2)N1CCCCC1`, the “activity change, negative = inhibition” value is -37.1%.

Regarding `CCCCC[C@H](O)/C=C/C=C\CCCCCCCC(=O)O`, the Potency entry was “inactive”. Regarding `C[C@@]12C(=O)OC(=O)[C@@]1(C)[C@@H]1CC[C@@H]2O1`, the “activity change, negative = inhibition” value was 143%. As to `C=C1/C(=C\C=C2\CCCC3(C)C2CCC3C(C)/C=C/C(O)C2CC2)CC(O)CC1O` (stereo not given), the “activity change, negative = inhibition” value was -27.8%. On to `c1ccc(N2CCN(CCCOc3ccc4c(c3)OCO4)CC2)cc1`, for which the Potency entry was “inactive”. Take `N[C@H](Cc1ccc(Cl)cc1)C(=O)O`: the “activity change, negative = inhibition” value was -17.3%. On the same count and under the same terms, the result for `COc1ccc(/C=C/C(=O)CC(=O)/C=C/c2cccc(O)c2OC)cc1O` reads -17.2%; that for `CC(C)(C)n1nc(-c2ccc(Cl)cc2)c2c(N)ncnc21`, 79.8%.
